One assay has as its system MCC-13. The experiment in a line: qHTS assay to identify novel small-molecules to repurpose for Merkel cell carcinoma treatment (AID 1296009). Note: nearly all actives have a fitted effect of over 60% in size. Note: potency is the fitted concentration of half-maximal effect. The note with it: MCC and control cell lines, CellTiter-Glo viability, 72 h; series mostly up to 46 µM. An outline of the steps:
(§1)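 Cells were incubated with compound for 72 hr at 37 degree celsius before CellTiter-Glo addition. Luminescence was normalized with no-cell wells as full cytotoxicity and DMSO as baseline.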

In another assay the test system is MCC-26. The assay is described as above. The note with it: MCC and control cell lines, CellTiter-Glo viability, 72 h; series mostly up to 46 µM. An outline of the steps:
as §1
Background: In ATP-based viability assays light output follows the ATP content of the culture.

In another assay the test system is MKL-1. Described as above. The note with it: MCC and control cell lines, CellTiter-Glo viability, 72 h; series mostly up to 46 µM. An outline of the steps:
as §1

In the next assay the test system is MKL-2. The assay is described as above. The note with it: MCC and control cell lines, CellTiter-Glo viability, 72 h; series mostly up to 46 µM. An outline of the steps: as §1
In another assay the test system is NIH3T3. The description is as above. The note with it: MCC and control cell lines, CellTiter-Glo viability, 72 h; at 44.8 µM (top of the series) unless noted. An outline of the steps: as §1
Another assay concerns UISO. The assay is described as above. The note with it: MCC and control cell lines, CellTiter-Glo viability, 72 h; series mostly up to 46 µM. An outline of the steps:
as §1

A further assay relates to WaGa. The description is as above. The note with it: MCC and control cell lines, CellTiter-Glo viability, 72 h; series mostly up to 46 µM. An outline of the steps:
as §1

A further assay concerns C33A. The experiment in a line: Primary qHTS to identify gynecologic anti-cancer compounds using libraries of approved drugs and bioactive compounds (AID 1345084). Note: nearly all actives have a fitted effect of over 55% in size. The note with it: Gynecologic cancer cell panel viability, ATPlite luminescence, 48 h; series mostly up to 57.5 µM. An outline of the steps:
(§2)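 Five-point cytotoxicity, 48 h drug exposure at 37 C, 5% CO2, on cells seeded 16 h beforehand. ATP content read by ATPlite luminescence.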

The subject of another assay is CASKI. The assay is described as above. The note with it: Gynecologic cancer cell panel viability, ATPlite luminescence, 48 h; series mostly up to 57.5 µM. An outline of the steps:
as §2

In a further assay the test system is Es-2. The assay is described as above. The note with it: Gynecologic cancer cell panel viability, ATPlite luminescence, 48 h; series mostly up to 57.5 µM. An outline of the steps:
as §2

In the next assay the test system is HeLa. The description is as above. The note with it: Gynecologic cancer cell panel viability, ATPlite luminescence, 48 h; series mostly up to 57.5 µM. An outline of the steps:
as §2

In another assay the test system is Hek293T. The description is as above. The note with it: Gynecologic cancer cell panel viability, ATPlite luminescence, 48 h, control line for the selectivity index; series mostly up to 57.5 µM. An outline of the steps: as §2
In a further assay the test system is JEG-3. The description is as above. The note with it: Gynecologic cancer cell panel viability, ATPlite luminescence, 48 h; series mostly up to 57.5 µM. An outline of the steps:
as §2

The next assay concerns OV90. The assay is described as above. The note with it: Gynecologic cancer cell panel viability, ATPlite luminescence, 48 h; series mostly up to 57.5 µM. An outline of the steps: as §2
A further assay deals with PA-1. The description is as above. The note with it: Gynecologic cancer cell panel viability, ATPlite luminescence, 48 h; series mostly up to 57.5 µM. An outline of the steps:
as §2

In the next assay the test system is SKOV3. Described as above. The note with it: Gynecologic cancer cell panel viability, ATPlite luminescence, 48 h; series mostly up to 57.5 µM. An outline of the steps:
as §2

In the next assay the test system is Tov-21-G. The description is as above. The note with it: Gynecologic cancer cell panel viability, ATPlite luminescence, 48 h; series mostly up to 57.5 µM. An outline of the steps: as §2
In another assay the test system is Tov112D. The description is as above. The note with it: Gynecologic cancer cell panel viability, ATPlite luminescence, 48 h; series mostly up to 57.5 µM. An outline of the steps: as §2
The next assay concerns CAOV3. The assay is described as above. The note with it: Gynecologic cancer cell panel viability, ATPlite luminescence, 48 h; series mostly up to 57.5 µM. An outline of the steps:
as §2

Assay [1] in a line: Drug repurposing screens with cells derived from glioblastoma tumor samples (AID 1345199). Note: nearly all actives have a fitted effect of over 40% in size. The note with it: GBM patient neurospheres viability, ATP luminescence, 48 h; Potency: tumour line A unless noted; series mostly up to 45.9 µM. An outline of the steps:
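Four patient lines of CD133+ GBM neurospheres were screened at several concentrations; hits were retested in those lines plus three slower-growing GBM lines, using 48-hour treatment and ATP-based viability.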

Here are results for 16 compounds from PubChem BioAssay (NCATS).

Structures are written as SMILES. Records with an inconclusive call do not appear. Activity calls are given as the source filed them. Calls come from the whole dose curve; as a rule, active = well fitted curve in the direction sought with a large enough effect; inconclusive = small, poorly fitted or top-dose-only effect, or another doubt; inactive = no such curve, though single readings can be large; an effect the other way counts as inactive or inconclusive.

Regarding `c1cc2c(cc1[C@H]1OC[C@H]3[C@H]1CO[C@H]3c1ccc3c(c1)OCO3)OCO2`, the Potency result with MCC-13, in the assay on MCC-26, in the assay on MKL-1, with MKL-2, in the assay on UISO and with WaGa was “inactive” in each case. Also, the call with NIH3T3 was inactive.

Consider `O=C(N[C@H]1CN2CCC1CC2)c1ccc(Cl)cc1`, for which the Potency result in the assay with MCC-13, in the assay with MCC-26, in the assay with MKL-1, in the assay with MKL-2, with UISO and with WaGa was “inactive” each time. Also, the Potency result with C33A, in the assay on CASKI, in the assay on Es-2, in the assay on HeLa, in the assay with Hek293T and in the assay on JEG-3 was “inactive” throughout. Moreover, the Potency result with OV90, in the assay on PA-1, in the assay on SKOV3, with Tov-21-G and with Tov112D was “inactive” throughout. The compound was classed as inactive in the assay on NIH3T3.

Consider `CCc1c(C(=O)C(N)=O)c2c(OCC(=O)O)cccc2n1Cc1ccccc1`, for which the Potency result with MCC-13, with MCC-26, in the assay on MKL-1, in the assay on MKL-2, in the assay with UISO and in the assay with WaGa was “inactive” throughout. For the same compound, the Potency entry with C33A, in the assay with CAOV3, with CASKI, with Es-2, in the assay on HeLa and with Hek293T was “inactive” each time. Further, the Potency result in the assay on JEG-3, in the assay with OV90, in the assay with PA-1, in the assay on SKOV3, in the assay on Tov-21-G and in the assay with Tov112D was “inactive” throughout. In the assay on NIH3T3, the outcome was inactive.

Turning to `O=C1CCC[C@@H]2[C@H]3CCCN4CCC[C@@H](CN12)[C@@H]34`, the Potency result in the assay on MCC-13, in the assay on MCC-26, with MKL-1, in the assay with MKL-2, in the assay with UISO and in the assay on WaGa was “inactive” throughout. Besides, the result in the assay with NIH3T3 was inactive.

Regarding `CC[N+]1(CCOC(=O)C(O)(c2ccccc2)c2ccccc2)CCCCC1`, the Potency result in the assay with MCC-13, in the assay on MCC-26, in the assay on MKL-1, with MKL-2, with UISO and with WaGa was “inactive” throughout. Further, the Potency entry in the assay on C33A, in the assay with CASKI, in the assay with Es-2, with HeLa, in the assay with Hek293T and with JEG-3 was “inactive” throughout. For the same compound, the Potency result (with OV90; in the assay on PA-1; with SKOV3; in the assay on Tov-21-G; in the assay with Tov112D; in assay [1]) was “inactive” in each case. In the assay with NIH3T3, the outcome was inactive.

`C[C@@H]1CC[C@H]2[C@@H](C)C(=O)O[C@@H]3O[C@@]4(C)CC[C@H]1[C@]32OO4`: the Potency result in the assay on MCC-13, in the assay on MCC-26, in the assay with MKL-1 and in the assay with MKL-2 was “inactive” each time.

`O=[N+]([O-])c1c(Cl)c(Cl)cc(Cl)c1Cl`: the Potency result in the assay with MCC-13, in the assay on MCC-26, with MKL-1, with MKL-2, with UISO and with WaGa was “inactive” each time. Besides, the Potency result in the assay with C33A, in the assay on CAOV3, in the assay with CASKI, with Es-2, in the assay with HeLa and in the assay on Hek293T was “inactive” each time. Moreover, the Potency entry (with JEG-3; in the assay with OV90; with PA-1; in the assay with Tov-21-G; in the assay with Tov112D; in assay [1]) was “inactive” in each case. Further, the outcome in the assay with NIH3T3 is “inactive [at 92 µM]”.

Take `Fc1cc(Br)ccc1CBr`: the Potency result with MCC-13, with MCC-26, with MKL-1, with MKL-2, in the assay on UISO and in the assay on WaGa was “inactive” throughout. Besides, the Potency result in the assay with C33A, in the assay with CAOV3, in the assay on CASKI, in the assay on Es-2, in the assay on HeLa and with Hek293T was “inactive” throughout. Besides, the Potency result in the assay on JEG-3, in the assay on OV90, in the assay with PA-1, in the assay on Tov-21-G and with Tov112D was “inactive” in each case. In the assay on NIH3T3, the compound was called inactive.

On to `CC1=NN=C(c2ccc(N)cc2)c2cc3c(cc2C1)OCO3`, for which the Potency entry in the assay with MCC-13, with MCC-26, in the assay with MKL-1, with MKL-2, in the assay with UISO and with WaGa was “inactive” throughout. Further, the result with NIH3T3 was inactive.

On to `COc1ccc2c(c1)[C@]13CCCCC1C(C2)N(C)CC3` (stereo partly drawn), for which the Potency entry in the assay on MCC-13, in the assay with MCC-26, in the assay on MKL-1, in the assay with MKL-2, in the assay with UISO and in the assay on WaGa was “inactive” throughout. In addition, the call in the assay with NIH3T3 was inactive.

For `O=C(Oc1ccc([N+](=O)[O-])cc1)N1CCC(C(O)(c2ccc3c(c2)OCO3)c2ccc3c(c2)OCO3)CC1`, the Potency result in the assay with MCC-13, with MCC-26, in the assay on MKL-1, in the assay on MKL-2, in the assay on UISO and in the assay on WaGa was “inactive” in each case. The Potency result in the assay with C33A, with CAOV3, in the assay with CASKI, in the assay with Es-2, with HeLa and with Hek293T was “inactive” throughout. Also, the Potency entry in the assay on JEG-3, with OV90, in the assay on PA-1, in the assay with SKOV3, in the assay with Tov-21-G and in the assay with Tov112D was “inactive” throughout. Besides, the call in the assay on NIH3T3 was inactive.

Turning to `O=C1C=CC[C@@H]2[C@H]3CCCN4CCC[C@@H](CN12)[C@@H]34`, the Potency entry in the assay with MCC-13, with MCC-26, in the assay with MKL-1, with MKL-2, in the assay on UISO and in the assay with WaGa was “inactive” each time. Further, the Potency result in the assay with C33A, with CAOV3, in the assay with CASKI, in the assay with Es-2, in the assay with HeLa and with Hek293T was “inactive” each time. Moreover, the Potency entry in the assay on JEG-3, with OV90, with PA-1, in the assay with SKOV3, with Tov-21-G and in the assay on Tov112D was “inactive” in each case. For the same compound, the result with NIH3T3 was inactive.

Take `CCN(CC)C(=O)c1ccc(C2=CC3(CCNCC3)Oc3cccc(O)c32)cc1`: the Potency result in the assay on MCC-13, with MCC-26, in the assay with MKL-1, in the assay on MKL-2, in the assay with UISO and in the assay with WaGa was “inactive” each time. For the same compound, the Potency entry in the assay on C33A, with CAOV3, in the assay with CASKI, with Es-2, with HeLa and with Hek293T was “inactive” each time. For the same compound, the Potency entry in the assay with JEG-3, in the assay on OV90, with PA-1, in the assay on SKOV3, in the assay with Tov-21-G and in the assay on Tov112D was “inactive” in each case. In addition, the compound was classed as inactive in the assay with NIH3T3.

As to `CC(C)(C)c1cc(C=C(C#N)C#N)cc(Br)c1O`, the Potency result in the assay with MCC-13, with MCC-26, in the assay with MKL-1, with MKL-2, in the assay on UISO and in the assay with WaGa was “inactive” in each case. Also, in the assay on NIH3T3, the compound was called inactive.

As to `O=[N+]([O-])c1ccc([As](=O)(O)O)cc1`, the Potency entry in the assay with MCC-13, in the assay on MCC-26, in the assay on MKL-1, with UISO, with WaGa and in the assay on C33A was “inactive” in each case. Moreover, the Potency entry in the assay with CASKI, in the assay with Es-2, in the assay on HeLa, in the assay with Hek293T, in the assay on JEG-3 and in the assay on OV90 was “inactive” in each case. The Potency entry (in the assay on SKOV3; in the assay on Tov-21-G; with Tov112D; in [1]) was “inactive” in each case. For the same compound, the Potency with MKL-2 is 8.41 µM (active). Moreover, the call in the assay with NIH3T3 was inactive.

Take `O=c1[nH]c2ccccc2n1C1CCN(Cc2ccc(-c3[nH]c4cc5ncnc5cc4nc3-c3ccccc3)cc2)CC1`: the Potency entry in the assay on MCC-13, in the assay with MCC-26, in the assay with MKL-1, with MKL-2, in the assay on UISO and with WaGa was “inactive” each time.
